Outcome data for 14 compounds are collected here from PubChem BioAssay AID720597 (Broad Institute, 2013).

Potency and affinity values are given separately. The source made the active and inactive calls.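 Rule for the calls: active = fitted half-maximal dose no more than twice the top valid tested dose, for compounds that lower signal; inconclusive = fit invalid, or curve flat with activity between -70 and -30; inactive = potency past limit, curve flat within ±30, or signal increasing.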

The target in the assay is NAD-dependent protein deacylase sirtuin-5, mitochondrial (Homo sapiens) (UniProt Q9NXA8). Put plainly: blockers of sirtuin-5 peptide desuccinylation – biochemical, fluorescence imaging, cherry-pick, set 6, dose response (AID 720597).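 Note: lower AMC signal can also come from blocking the trypsin step.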 The conditions noted are these: Purified SirT5, succinyl-peptide-AMC/trypsin fluorescence; series mostly up to 15 µM.
Sequence of NAD-dependent protein deacylase sirtuin-5, mitochondrial (Homo sapiens) (Q9NXA8 whole entry, looked up): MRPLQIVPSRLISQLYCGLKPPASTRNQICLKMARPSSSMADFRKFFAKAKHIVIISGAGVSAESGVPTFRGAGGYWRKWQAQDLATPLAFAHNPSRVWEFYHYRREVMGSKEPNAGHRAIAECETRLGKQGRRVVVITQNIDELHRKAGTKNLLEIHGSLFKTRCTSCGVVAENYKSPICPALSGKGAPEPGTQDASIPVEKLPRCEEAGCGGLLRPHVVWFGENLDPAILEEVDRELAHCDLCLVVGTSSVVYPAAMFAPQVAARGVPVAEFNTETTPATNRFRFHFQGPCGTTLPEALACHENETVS

With `O=C(c1cnccn1)N1CC(=O)N2[C@@H](CO)[C@H](c3ccc(C#CC4CC4)cc3)[C@@H]2C1`, the call was inactive.

For `CCCC#Cc1ccc([C@@H]2[C@@H](CO)N3CCCCN(S(=O)(=O)Cc4ccccc4)C[C@@H]23)cc1`, the call was inactive.

As to `Cc1ccccc1S(=O)(=O)N1CCCCN2[C@H](CO)[C@@H](c3ccc(-c4ccccc4)cc3)[C@H]2C1`, the compound was called inactive.

Turning to `NC(=O)NCC#Cc1ccc2c(c1)[C@]1(C(=O)N2)[C@H](c2ccccc2OCCO)N2[C@H](c3ccccc3)[C@H](c3ccccc3)OC(=O)[C@H]2[C@@H]1C(=O)N1CCN(c2ncccn2)CC1`, the result was inactive.

On to `Cc1ccccc1S(=O)(=O)N[C@H]1CC[C@@H](CCn2cc(Cc3ccccc3)nn2)O[C@H]1CO`, for which the compound was called inactive.

With `Cc1ccccc1-c1ccc2c(c1)O[C@@H](CN(C)C(=O)Nc1ccc(F)cc1)[C@@H](C)CN([C@@H](C)CO)S2(=O)=O`, the outcome was inactive.

Turning to `Cc1ccc(S(=O)(=O)N(C)C[C@@H]2OCCCC[C@H](C)Oc3ccc(NS(=O)(=O)c4ccc(Cl)cc4)cc3C(=O)N([C@H](C)CO)C[C@@H]2C)cc1`, the call was inactive.

Turning to `COc1ccc(NC(=O)N[C@@H]2CC[C@H](CCn3cc(-c4ccc(OC)cc4)nn3)O[C@@H]2CO)cc1`, the outcome was inactive.

For the compound `C[C@H](CO)N1C[C@H](C)[C@@H](CN(C)Cc2ccc(C(F)(F)F)cc2)OCCCC[C@H](C)Oc2ccc(NS(=O)(=O)c3cccs3)cc2C1=O`, the call was inactive.

For `C[C@@H]1CN([C@H](C)CO)C(=O)c2cc(NC(=O)CCCCCC(=O)Nc3ccccc3N)ccc2O[C@@H]1CN(C)Cc1ccc(Cl)c(Cl)c1`, the outcome was inactive.

On to `C[C@@H]1CN([C@@H](C)CO)C(=O)c2cc(NC(=O)Cc3cn(C)c4ccccc34)ccc2O[C@H]1CN(C)Cc1ccc(Cl)c(Cl)c1`, for which the compound was called inactive.

Take `O=C(C[C@H]1CC[C@H]2[C@@H](COC[C@@H](O)CN2S(=O)(=O)c2cccc(Cl)c2)O1)Nc1ccc(-c2ccccc2)cc1`: the compound was called inactive.

As for `C[C@@H]1CN([C@H](C)CO)C(=O)Cc2cc(NC(=O)Nc3ccc(F)cc3)ccc2O[C@@H]1CN(C)Cc1ccc2c(c1)OCO2`, the compound was classed as inactive.

Regarding `Cc1ccc(-c2cnc3c(c2)C(=O)N([C@H](C)CO)C[C@H](C)[C@@H](CN(C)Cc2ccccc2F)O3)cc1`, the outcome was inactive.
